Source: PMC7862700, “An all-to-all approach to the identification of sequence-specific readers for epigenetic DNA modifications on cytosine”

Legend:
Assay in all cases: DAPPL (digital affinity profiling via proximity ligation, sequencing); 10 mM Tris-HCl pH 7.5, 50 mM NaCl, 1 mM DTT, 4% glycerol, room temperature, 30 min; GST-TFs on glutathione beads, 16-mer random dsDNA library, 0.1% formaldehyde crosslink after washing; high values mean tight binding
Conditions in all cases: protein: recombinant; tags: N-terminal GST; dsDNA, one strand shown
ERF = molecular target: T1, ERF (Homo sapiens, UniProt P50548 1-548)
T1 sequence: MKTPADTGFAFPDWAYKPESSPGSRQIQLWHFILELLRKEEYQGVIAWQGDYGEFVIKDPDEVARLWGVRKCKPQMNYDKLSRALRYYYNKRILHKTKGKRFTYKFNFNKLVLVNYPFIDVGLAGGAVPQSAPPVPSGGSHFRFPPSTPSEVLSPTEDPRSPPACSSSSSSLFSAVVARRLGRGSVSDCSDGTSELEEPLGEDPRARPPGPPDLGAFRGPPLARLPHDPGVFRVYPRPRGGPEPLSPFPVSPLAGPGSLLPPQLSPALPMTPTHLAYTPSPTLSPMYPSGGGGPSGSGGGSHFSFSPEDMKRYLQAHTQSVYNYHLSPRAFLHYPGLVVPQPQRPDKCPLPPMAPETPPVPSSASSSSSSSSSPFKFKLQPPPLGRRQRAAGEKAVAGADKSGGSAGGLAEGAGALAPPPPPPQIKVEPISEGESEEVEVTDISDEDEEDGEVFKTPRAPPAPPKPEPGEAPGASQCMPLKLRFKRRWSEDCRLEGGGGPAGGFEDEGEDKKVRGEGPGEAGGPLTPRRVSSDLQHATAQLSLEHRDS
In short: (§1)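 GST fusions of human transcription factors were expressed in yeast and captured with glutathione beads. Once given DNA barcodes and pooled alongside a tag-only sample, they were incubated for 30 min at room temperature with 200 nmole of a random double-stranded 16-mer DNA library in Tris/NaCl/DTT/glycerol buffer, then washed, crosslinked (0.1% formaldehyde), proximity-ligated, PCR-amplified and sequenced on an Illumina NextSeq500. The binding signal of each hexamer is its read frequency for a factor divided by its frequency for the tag-only sample.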

ETV3L = molecular target: T2, ETV3L (Homo sapiens, UniProt Q6ZN32 1-361)
T2 sequence: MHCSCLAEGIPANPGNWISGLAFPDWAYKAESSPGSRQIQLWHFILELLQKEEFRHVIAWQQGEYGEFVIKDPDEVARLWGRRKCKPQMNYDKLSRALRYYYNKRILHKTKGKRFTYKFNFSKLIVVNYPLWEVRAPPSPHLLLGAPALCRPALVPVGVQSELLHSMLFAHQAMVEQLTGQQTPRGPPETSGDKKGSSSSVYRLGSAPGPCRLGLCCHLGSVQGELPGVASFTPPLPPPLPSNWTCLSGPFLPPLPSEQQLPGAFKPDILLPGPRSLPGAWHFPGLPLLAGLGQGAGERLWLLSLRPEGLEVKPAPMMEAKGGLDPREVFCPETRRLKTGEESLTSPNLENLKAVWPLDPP
In short: as §1

ETS2 = molecular target: T3, ETS2 (Homo sapiens, UniProt P15036 1-469)
T3 sequence: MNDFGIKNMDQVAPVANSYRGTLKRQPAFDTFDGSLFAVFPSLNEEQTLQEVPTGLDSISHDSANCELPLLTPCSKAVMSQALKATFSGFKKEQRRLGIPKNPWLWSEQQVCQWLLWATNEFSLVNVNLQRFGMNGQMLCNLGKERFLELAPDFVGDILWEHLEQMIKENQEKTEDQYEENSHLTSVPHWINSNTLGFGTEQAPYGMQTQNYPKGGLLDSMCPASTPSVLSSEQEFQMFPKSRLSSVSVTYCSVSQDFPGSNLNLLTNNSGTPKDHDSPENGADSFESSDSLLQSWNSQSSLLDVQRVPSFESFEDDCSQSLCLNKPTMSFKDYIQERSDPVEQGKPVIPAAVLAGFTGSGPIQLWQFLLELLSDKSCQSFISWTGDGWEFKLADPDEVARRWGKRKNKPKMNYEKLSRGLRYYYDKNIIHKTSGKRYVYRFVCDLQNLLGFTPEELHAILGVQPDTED
In short: as §1

SPDEF = molecular target: T4, SPDEF (Homo sapiens, UniProt O95238 1-335)
T4 sequence: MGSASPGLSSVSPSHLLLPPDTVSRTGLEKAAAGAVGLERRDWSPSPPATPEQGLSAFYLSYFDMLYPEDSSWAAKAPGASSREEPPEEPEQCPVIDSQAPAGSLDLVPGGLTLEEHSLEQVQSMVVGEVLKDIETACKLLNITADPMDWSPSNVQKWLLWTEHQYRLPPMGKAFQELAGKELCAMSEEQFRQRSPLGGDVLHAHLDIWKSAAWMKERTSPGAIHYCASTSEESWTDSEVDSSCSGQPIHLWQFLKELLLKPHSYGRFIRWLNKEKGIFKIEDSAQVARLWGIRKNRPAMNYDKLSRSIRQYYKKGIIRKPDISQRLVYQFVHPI
In short: as §1

ETV7 = molecular target: T5, ETV7 (Homo sapiens, UniProt Q9Y603 1-341)
T5 sequence: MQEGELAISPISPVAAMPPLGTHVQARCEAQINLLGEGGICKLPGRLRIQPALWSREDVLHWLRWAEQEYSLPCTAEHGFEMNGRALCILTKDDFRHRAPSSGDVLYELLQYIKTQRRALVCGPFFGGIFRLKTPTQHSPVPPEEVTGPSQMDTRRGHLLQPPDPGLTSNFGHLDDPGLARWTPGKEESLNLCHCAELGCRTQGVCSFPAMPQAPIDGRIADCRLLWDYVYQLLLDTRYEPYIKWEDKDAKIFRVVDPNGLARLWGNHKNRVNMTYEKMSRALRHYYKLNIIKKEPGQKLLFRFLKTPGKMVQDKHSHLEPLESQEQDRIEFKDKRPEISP
In short: as §1

ELF5 = molecular target: T6, ELF5 (Homo sapiens, UniProt Q9UKW6-2 1-255)
T6 sequence: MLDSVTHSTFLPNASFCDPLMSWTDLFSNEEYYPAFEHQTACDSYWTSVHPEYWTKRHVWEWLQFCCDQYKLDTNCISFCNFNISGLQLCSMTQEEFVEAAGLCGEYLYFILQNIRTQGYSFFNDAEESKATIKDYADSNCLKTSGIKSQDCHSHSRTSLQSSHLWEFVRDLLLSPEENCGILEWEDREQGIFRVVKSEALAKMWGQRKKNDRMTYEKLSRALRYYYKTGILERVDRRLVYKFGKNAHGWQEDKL
In short: as §1

ETV3 = molecular target: T7, ETV3 (Homo sapiens, UniProt P41162-2 1-143)
T7 sequence: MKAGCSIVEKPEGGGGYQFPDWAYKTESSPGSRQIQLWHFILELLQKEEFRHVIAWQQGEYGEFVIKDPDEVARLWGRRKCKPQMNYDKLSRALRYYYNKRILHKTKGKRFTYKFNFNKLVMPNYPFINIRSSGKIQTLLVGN
In short: as §1

ETV6 = ETV6 (Homo sapiens, UniProt P41212 1-452)
ETV6, sequence (P41212 whole entry): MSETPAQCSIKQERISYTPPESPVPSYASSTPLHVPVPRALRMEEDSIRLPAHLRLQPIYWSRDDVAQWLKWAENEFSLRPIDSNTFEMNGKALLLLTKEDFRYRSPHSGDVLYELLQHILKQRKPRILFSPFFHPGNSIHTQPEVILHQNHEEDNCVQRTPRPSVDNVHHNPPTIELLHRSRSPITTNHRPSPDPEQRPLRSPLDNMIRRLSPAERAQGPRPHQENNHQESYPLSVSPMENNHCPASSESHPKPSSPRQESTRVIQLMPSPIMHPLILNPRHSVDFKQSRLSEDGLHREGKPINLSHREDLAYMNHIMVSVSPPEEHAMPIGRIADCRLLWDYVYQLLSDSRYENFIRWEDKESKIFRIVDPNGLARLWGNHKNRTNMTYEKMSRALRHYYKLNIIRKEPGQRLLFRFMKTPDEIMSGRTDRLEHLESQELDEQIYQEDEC
In short: as §1

Sequence	binding signal (ERF)	binding signal (ETV3L)	binding signal (ETS2)	binding signal (SPDEF)	binding signal (ETV7)	binding signal (ELF5)	binding signal (ETV3)	binding signal (ETV6)
CTTATT	1.44 fold enrichment (6-mer frequency, TF over GST control)	1.5 fold enrichment (6-mer frequency, TF over GST control)	1.51 fold enrichment (6-mer frequency, TF over GST control)	1.54 fold enrichment (6-mer frequency, TF over GST control)	1.43 fold enrichment (6-mer frequency, TF over GST control)	1.42 fold enrichment (6-mer frequency, TF over GST control)	1.31 fold enrichment (6-mer frequency, TF over GST control)	1.48 fold enrichment (6-mer frequency, TF over GST control)
CGTATA	1.13 fold enrichment (6-mer frequency, TF over GST control)	1.1 fold enrichment (6-mer frequency, TF over GST control)	1.11 fold enrichment (6-mer frequency, TF over GST control)	1.21 fold enrichment (6-mer frequency, TF over GST control)	1.15 fold enrichment (6-mer frequency, TF over GST control)	1.16 fold enrichment (6-mer frequency, TF over GST control)	1.18 fold enrichment (6-mer frequency, TF over GST control)	1.08 fold enrichment (6-mer frequency, TF over GST control)
GAAATC	1.31 fold enrichment (6-mer frequency, TF over GST control)	1.42 fold enrichment (6-mer frequency, TF over GST control)	1.41 fold enrichment (6-mer frequency, TF over GST control)	1.4 fold enrichment (6-mer frequency, TF over GST control)	1.46 fold enrichment (6-mer frequency, TF over GST control)	1.58 fold enrichment (6-mer frequency, TF over GST control)	1.42 fold enrichment (6-mer frequency, TF over GST control)	1.49 fold enrichment (6-mer frequency, TF over GST control)
CTTAGT	1.29 fold enrichment (6-mer frequency, TF over GST control)	1.18 fold enrichment (6-mer frequency, TF over GST control)	1.15 fold enrichment (6-mer frequency, TF over GST control)	1.2 fold enrichment (6-mer frequency, TF over GST control)	1.07 fold enrichment (6-mer frequency, TF over GST control)	1.13 fold enrichment (6-mer frequency, TF over GST control)	1.31 fold enrichment (6-mer frequency, TF over GST control)	1.24 fold enrichment (6-mer frequency, TF over GST control)
TTATCG	1.2 fold enrichment (6-mer frequency, TF over GST control)	1.32 fold enrichment (6-mer frequency, TF over GST control)	1.2 fold enrichment (6-mer frequency, TF over GST control)	1.16 fold enrichment (6-mer frequency, TF over GST control)	1.02 fold enrichment (6-mer frequency, TF over GST control)	1.25 fold enrichment (6-mer frequency, TF over GST control)	1.22 fold enrichment (6-mer frequency, TF over GST control)	1.27 fold enrichment (6-mer frequency, TF over GST control)
GCTTAC	1.13 fold enrichment (6-mer frequency, TF over GST control)	1.09 fold enrichment (6-mer frequency, TF over GST control)	1.09 fold enrichment (6-mer frequency, TF over GST control)	1.23 fold enrichment (6-mer frequency, TF over GST control)	1.03 fold enrichment (6-mer frequency, TF over GST control)	1.14 fold enrichment (6-mer frequency, TF over GST control)	1.23 fold enrichment (6-mer frequency, TF over GST control)	1.03 fold enrichment (6-mer frequency, TF over GST control)
GATGTA	1.18 fold enrichment (6-mer frequency, TF over GST control)	1.39 fold enrichment (6-mer frequency, TF over GST control)	1.49 fold enrichment (6-mer frequency, TF over GST control)	2 fold enrichment (6-mer frequency, TF over GST control)	1.43 fold enrichment (6-mer frequency, TF over GST control)	1.38 fold enrichment (6-mer frequency, TF over GST control)	1.39 fold enrichment (6-mer frequency, TF over GST control)	1.35 fold enrichment (6-mer frequency, TF over GST control)
AATAAT	1.52 fold enrichment (6-mer frequency, TF over GST control)	1.35 fold enrichment (6-mer frequency, TF over GST control)	1.42 fold enrichment (6-mer frequency, TF over GST control)	1.21 fold enrichment (6-mer frequency, TF over GST control)	1.23 fold enrichment (6-mer frequency, TF over GST control)	1.29 fold enrichment (6-mer frequency, TF over GST control)	1.27 fold enrichment (6-mer frequency, TF over GST control)	1.34 fold enrichment (6-mer frequency, TF over GST control)
AGCTTA	1.2 fold enrichment (6-mer frequency, TF over GST control)	1.08 fold enrichment (6-mer frequency, TF over GST control)	1.15 fold enrichment (6-mer frequency, TF over GST control)	1.17 fold enrichment (6-mer frequency, TF over GST control)	1.15 fold enrichment (6-mer frequency, TF over GST control)	1.08 fold enrichment (6-mer frequency, TF over GST control)	1.17 fold enrichment (6-mer frequency, TF over GST control)	1.05 fold enrichment (6-mer frequency, TF over GST control)
CATTTT	1.22 fold enrichment (6-mer frequency, TF over GST control)	1.24 fold enrichment (6-mer frequency, TF over GST control)	1.1 fold enrichment (6-mer frequency, TF over GST control)	1.06 fold enrichment (6-mer frequency, TF over GST control)	1.2 fold enrichment (6-mer frequency, TF over GST control)	1.22 fold enrichment (6-mer frequency, TF over GST control)	1.18 fold enrichment (6-mer frequency, TF over GST control)	1.28 fold enrichment (6-mer frequency, TF over GST control)
GCTCAA	1.08 fold enrichment (6-mer frequency, TF over GST control)	1.13 fold enrichment (6-mer frequency, TF over GST control)	1.11 fold enrichment (6-mer frequency, TF over GST control)	1.04 fold enrichment (6-mer frequency, TF over GST control)	1.16 fold enrichment (6-mer frequency, TF over GST control)	1 fold enrichment (6-mer frequency, TF over GST control)	1.04 fold enrichment (6-mer frequency, TF over GST control)	1.1 fold enrichment (6-mer frequency, TF over GST control)
ATCCAT	1.26 fold enrichment (6-mer frequency, TF over GST control)	1.11 fold enrichment (6-mer frequency, TF over GST control)	1.17 fold enrichment (6-mer frequency, TF over GST control)	1.17 fold enrichment (6-mer frequency, TF over GST control)	1.11 fold enrichment (6-mer frequency, TF over GST control)	1.09 fold enrichment (6-mer frequency, TF over GST control)	1.19 fold enrichment (6-mer frequency, TF over GST control)	1.09 fold enrichment (6-mer frequency, TF over GST control)
CTAACT	1.32 fold enrichment (6-mer frequency, TF over GST control)	1.19 fold enrichment (6-mer frequency, TF over GST control)	1.35 fold enrichment (6-mer frequency, TF over GST control)	1.24 fold enrichment (6-mer frequency, TF over GST control)	1.29 fold enrichment (6-mer frequency, TF over GST control)	1.21 fold enrichment (6-mer frequency, TF over GST control)	1.24 fold enrichment (6-mer frequency, TF over GST control)	1.29 fold enrichment (6-mer frequency, TF over GST control)
TCTAGC	1.35 fold enrichment (6-mer frequency, TF over GST control)	1.27 fold enrichment (6-mer frequency, TF over GST control)	1.3 fold enrichment (6-mer frequency, TF over GST control)	1.22 fold enrichment (6-mer frequency, TF over GST control)	1.36 fold enrichment (6-mer frequency, TF over GST control)	1.21 fold enrichment (6-mer frequency, TF over GST control)	1.32 fold enrichment (6-mer frequency, TF over GST control)	1.22 fold enrichment (6-mer frequency, TF over GST control)
TTTTTC	1.16 fold enrichment (6-mer frequency, TF over GST control)	1.34 fold enrichment (6-mer frequency, TF over GST control)	1.17 fold enrichment (6-mer frequency, TF over GST control)	1.21 fold enrichment (6-mer frequency, TF over GST control)	1.23 fold enrichment (6-mer frequency, TF over GST control)	1.37 fold enrichment (6-mer frequency, TF over GST control)	1.25 fold enrichment (6-mer frequency, TF over GST control)	1.15 fold enrichment (6-mer frequency, TF over GST control)
